Data published in PubChem BioAssay AID1159580 (chemical genetic matrix, 2015).
Values joined by “and” are separate entries in the source; they are usually repeats but may differ in a detail not shown here. Equal entries are not always repeated. In all, about 5,500 compounds went through this assay and about 2,000 (36%) were called active. Roughly 18% stayed inconclusive and do not appear here. No stated cut-off is given here; in the data, active means normalized growth mostly below about 0.91 (no sharp cut-off); inconclusive means no clear call, values can overlap the other calls; inactive means mostly above about 0.92. This is one part of the list.

Assay: chemical genetic growth profiling, strain panel (AID 1159580);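 further: tested at 20 µM; growth read once vehicle control cultures reached saturation at 30 °C; 1 = growth at the plate median or of vehicle wells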
Settings: S. cerevisiae deletion strains, growth OD
[1] = locus YHR030C, strain SLT2, stronger effect = lower value
[2] = locus YHR079C, strain IRE1, stronger effect = lower value
[3] = locus YJL095W, strain BCK1, stronger effect = lower value
[4] = locus YJR066W, strain TOR1, stronger effect = lower value
[5] = locus YLR113W, strain HOG1, stronger effect = lower value
[6] = locus YNL183C, strain NPR1, stronger effect = lower value
[7] = locus YOR231W, strain MKK1, stronger effect = lower value
[8] = locus YPL256C, strain CLN2, stronger effect = lower value

Measured: normalized growth

CC(=O)C1CCC2C3CC=C4CC(OS(=O)(=O)O)CC[C@]4(C)C3CC[C@]12C (stereo partly specified)
inactive: [1] 0.973 | [2] 0.984 | [3] 0.953 | [4] 0.877 | [5] 1.03 | [6] 0.902 | [7] 0.977 | [8] 0.975

CCC(CCC(C)[C@H]1CCC2C3CC=C4C[C@@H](O)CC[C@]4(C)C3CC[C@@]21C)C(C)C (stereo partly specified)
inactive: locus YAL013W, strain DEP1, stronger effect = lower value 0.998 | locus YAL021C, strain ccr4, stronger effect = lower value 1.01 | locus YAL026C, strain drs2, stronger effect = lower value 1.01 | locus YAL030W, strain snc1, stronger effect = lower value 1.01 | locus YBL061C, strain skt5, stronger effect = lower value 1.02 | locus YBR009C, strain hhf1, stronger effect = lower value 1.02 | locus YBR021W, strain FUR4, stronger effect = lower value 1.02 | locus YBR023C, strain chs3, stronger effect = lower value 1.01 | locus YBR171W, strain sec66, stronger effect = lower value 1.04 | locus YBR229C, strain ROT2, stronger effect = lower value 0.988 | locus YBR231C, strain swc5, stronger effect = lower value 1.01 | locus YBR279W, strain paf1, stronger effect = lower value 1.01 | locus YCL011C, strain gbp2, stronger effect = lower value 1.02 | locus YCL016C, strain dcc1, stronger effect = lower value 1.02 | locus YCL029C, strain bik1, stronger effect = lower value 0.999 | locus YCL061C, strain MRC1, stronger effect = lower value 1.02 | locus YCL069W, strain vba3, stronger effect = lower value 1.02 | locus YCR088W, strain abp1, stronger effect = lower value 1.02 | locus YDL005C, strain med2, stronger effect = lower value 1.02 | locus YDL035C, strain GPR1, stronger effect = lower value 1.05 | locus YDL040C, strain nat1, stronger effect = lower value 1.02 | locus YDL074C, strain BRE1, stronger effect = lower value 1.05 | locus YDL101C, strain DUN1, stronger effect = lower value 0.973 | locus YDL134C, strain PPH21, stronger effect = lower value 0.97 | locus YDL185W, strain tfp1, stronger effect = lower value 0.976 | locus YDL192W, strain arf1, stronger effect = lower value 1.02 | locus YDR001C, strain nth1, stronger effect = lower value 1.01 | locus YDR069C, strain doa4, stronger effect = lower value 1.03 | locus YDR101C, strain arx1, stronger effect = lower value 1.03 | locus YDR137W, strain rgp1, stronger effect = lower value 1.01 | locus YDR150W, strain NUM1, stronger effect = lower value 0.997 | locus YDR159W, strain sac3, stronger effect = lower value 1.04 | locus YDR162C, strain NBP2, stronger effect = lower value 0.994 | locus YDR195W, strain ref2 1.03 | locus YDR297W, strain sur2, stronger effect = lower value 1.03 | locus YDR318W, strain mcm21, stronger effect = lower value 0.986 | locus YDR334W, strain swr1, stronger effect = lower value 1.03 | locus YDR335W, strain msn5, stronger effect = lower value 1.01 | locus YDR388W, stronger effect = lower value 0.975 | locus YDR392W, strain spt3, stronger effect = lower value 1.02 | locus YDR502C, strain sam2, stronger effect = lower value 0.973 | locus YEL003W, strain gim4, stronger effect = lower value 1.01 | locus YEL037C, strain rad23, stronger effect = lower value 1.02 | locus YEL061C, strain CIN8 (second series), stronger effect = lower value 1.02 | locus YER015W, strain faa2, stronger effect = lower value 1.01 | locus YER016W, strain bim1, stronger effect = lower value 1.02 | locus YER110C, stronger effect = lower value 0.979 | locus YER111C, strain swi4, stronger effect = lower value 1.02 | locus YER155C, strain BEM2 (second series), stronger effect = lower value 1.04 | locus YER155C, strain BEM2, stronger effect = lower value 0.982 | locus YER167W, strain BCK2, stronger effect = lower value 1.01 | locus YFR010W, strain ubp6, stronger effect = lower value 1.02 | locus YGL078C, strain dbp3, stronger effect = lower value 0.983 | locus YGL086W, strain mad1, stronger effect = lower value 0.989 | locus YGL167C, strain pmr1, stronger effect = lower value 1.03 | locus YGL173C, strain kem1, stronger effect = lower value 1.02 | locus YGL227W, strain vid30, stronger effect = lower value 1.02 | locus YGL240W, strain doc1, stronger effect = lower value 1.03 | locus YGL248W, strain PDE1, stronger effect = lower value 0.978 | locus YGL253W, strain hxk2, stronger effect = lower value 1.02 | locus YGR135W, strain pre9, stronger effect = lower value 0.958 | locus YGR252W, strain gcn5, stronger effect = lower value 0.929 | locus YHR013C, strain ard1, stronger effect = lower value 1.04 | locus YHR027C, strain rpn1, stronger effect = lower value 1.01 | [1] 0.996 | locus YHR079C, strain IRE1 (second series), stronger effect = lower value 0.987 | [2] 0.984 | locus YHR094C, strain hxt1, stronger effect = lower value 0.984 | locus YHR129C, strain ARP1, stronger effect = lower value 0.994 | locus YHR142W, strain chs7, stronger effect = lower value 1.02 | locus YHR200W, strain rpn10, stronger effect = lower value 0.961 | locus YIL066C, strain RNR3, stronger effect = lower value 1.01 | locus YIL073C, strain SPO22, stronger effect = lower value 1.02 | locus YIL125W, strain kgd1, stronger effect = lower value 0.993 | locus YIR030C, strain dcg1, stronger effect = lower value 0.986 | locus YJL092W, strain hpr5, stronger effect = lower value 1.02 | locus YJL095W, strain BCK1 (second series), stronger effect = lower value 1.01 | [3] 0.972 and 0.979 | locus YJL115W, strain asf1, stronger effect = lower value 1 | locus YJL129C, strain trk1, stronger effect = lower value 1.03 | locus YJL134W, strain LCB3, stronger effect = lower value 0.991 | locus YJL154C, strain vps35, stronger effect = lower value 1.02 | locus YJL164C, strain tpk1, stronger effect = lower value 1.01 | locus YJL166W, strain qcr8, stronger effect = lower value 1.02 | locus YJL168C, strain set2, stronger effect = lower value 0.988 | locus YJL187C, strain SWE1 (second series), stronger effect = lower value 0.977 | locus YJL187C, strain SWE1, stronger effect = lower value 1.01 | locus YJR043C, strain POL32, stronger effect = lower value 1.06 | [4] 0.915 | locus YKL009W, strain mrt4, stronger effect = lower value 1.01 | locus YKL068W, stronger effect = lower value 0.981 | locus YKL085W, strain MDH1 (second series), stronger effect = lower value 0.998 | locus YKL085W, strain MDH1, stronger effect = lower value 0.998 | locus YKL160W, strain elf1, stronger effect = lower value 1.01 | locus YKR001C, strain vps1, stronger effect = lower value 1 | locus YKR026C, strain gcn3, stronger effect = lower value 1.02 | locus YKR091W, strain srl3, stronger effect = lower value 1.01 | locus YLL001W, strain dnm1, stronger effect = lower value 1.01 | locus YLL026W, stronger effect = lower value 1.02 | locus YLL041C, strain sdh2, stronger effect = lower value 1.01 | locus YLR027C, strain aat2, stronger effect = lower value 1.02 | locus YLR039C, strain RIC1, stronger effect = lower value 1.04 | locus YLR058C, strain SHM2, stronger effect = lower value 0.998 | locus YLR102C, strain apc9, stronger effect = lower value 0.976 | [5] 0.97 | locus YLR221C, strain rsa3, stronger effect = lower value 1.01 | locus YLR258W, strain gsy2, stronger effect = lower value 1 | locus YLR262C, strain YPT6 (second series), stronger effect = lower value 1.03 | locus YLR262C, strain YPT6, stronger effect = lower value 1.05 | locus YLR268W, strain sec22, stronger effect = lower value 1.01 | locus YLR320W, strain mms22, stronger effect = lower value 1.03 | locus YLR342W, strain FKS1 (second series), stronger effect = lower value 1.08 | locus YLR342W, strain FKS1, stronger effect = lower value 1.03 | locus YLR357W, strain rsc2, stronger effect = lower value 1 | locus YLR370C, strain arc18, stronger effect = lower value 1.01 | locus YLR371W, strain rom2, stronger effect = lower value 1 | locus YLR384C, strain iki3, stronger effect = lower value 1.02 | locus YLR418C, strain cdc73, stronger effect = lower value 0.964 | locus YML016C, strain PPZ1, stronger effect = lower value 1 | locus YML032C, strain rad52, stronger effect = lower value 1.01 | locus YML120C, strain ndi1, stronger effect = lower value 1.01 | locus YML124C, strain tub3, stronger effect = lower value 0.986 | locus YMR058W, strain fet3, stronger effect = lower value 1.02 | locus YMR078C, strain ctf18, stronger effect = lower value 0.971 | locus YMR125W, strain sto1, stronger effect = lower value 1.01 | locus YMR129W, stronger effect = lower value 1.01 | locus YMR205C, strain PFK2, stronger effect = lower value 1.03 | locus YMR223W, strain ubp8, stronger effect = lower value 0.987 | locus YMR231W, strain pep5, stronger effect = lower value 0.997 | locus YMR307W, strain GAS1, stronger effect = lower value 0.996 | locus YNL067W, strain RPL9B, stronger effect = lower value 0.988 | locus YNL071W, strain lat1, stronger effect = lower value 1.01 | locus YNL128W, strain TEP1, stronger effect = lower value 1.01 | locus YNL153C, strain GIM3, stronger effect = lower value 0.986 | [6] 0.905 | locus YNL209W, strain ssb2, stronger effect = lower value 1.01 | locus YNL233W, strain BNI4, stronger effect = lower value 0.968 | locus YNL248C, strain rpa49, stronger effect = lower value 1.01 | locus YNL250W, strain rad50, stronger effect = lower value 0.961 | locus YNL271C, strain bni1, stronger effect = lower value 0.974 | locus YNL298W, strain CLA4, stronger effect = lower value 0.993 | locus YNL307C, strain MCK1, stronger effect = lower value 0.978 | locus YNL322C, strain KRE1 (second series), stronger effect = lower value 1.01 | locus YNR049C, strain mso1, stronger effect = lower value 1.01 | locus YNR052C, strain pop2, stronger effect = lower value 0.973 | locus YOL006C, strain TOP1, stronger effect = lower value 1.1 | locus YOL012C, strain htz1 0.713 | locus YOL147C, strain pex11, stronger effect = lower value 0.989 | locus YOR001W, strain rrp6, stronger effect = lower value 1.03 | locus YOR061W, strain CKA2, stronger effect = lower value 1.02 | locus YOR069W, strain VPS5, stronger effect = lower value 0.99 | locus YOR070C, strain gyp1, stronger effect = lower value 1.05 | locus YOR080W, strain dia2, stronger effect = lower value 1.02 | locus YOR083W, strain WHI5, stronger effect = lower value 1.02 | locus YOR106W, strain vam3, stronger effect = lower value 1.02 | locus YOR136W, strain idh2, stronger effect = lower value 0.971 | locus YOR144C, strain elg1, stronger effect = lower value 0.988 | locus YOR184W, strain ser1, stronger effect = lower value 1.05 | [7] 0.991 | locus YOR265W, strain rbl2, stronger effect = lower value 1.02 | locus YOR270C, strain vph1, stronger effect = lower value 1.03 | locus YOR290C, strain snf2, stronger effect = lower value 1.02 | locus YOR316C, strain cot1, stronger effect = lower value 0.978 | locus YPL051W, strain arl3, stronger effect = lower value 1.04 | locus YPL078C, strain atp4, stronger effect = lower value 1.01 | locus YPL106C, strain sse1, stronger effect = lower value 1.01 | locus YPL240C, strain hsp82, stronger effect = lower value 1.01 | [8] 0.989 | locus YPR119W, strain clb2, stronger effect = lower value 0.97 | locus YPR141C, strain kar3, stronger effect = lower value 0.972 | locus YPR163C, strain tif3, stronger effect = lower value 0.979 | locus YPR167C, strain met16, stronger effect = lower value 0.97 | strain wtn01, stronger effect = lower value 1.01
